Reference: PubChem BioAssay AID504832 (National Center for Advancing Translational Sciences (NCATS), 2011)
In all, about 310,000 compounds went through this assay and about 18,000 (5.8%) were called active. A call without a number means that no potency is given here. Roughly 22% stayed inconclusive and do not appear here. The call rests on the fitted dose curve; in most records, active means well fitted inhibition curve with a large enough effect; inconclusive means small, poorly fitted or top-dose-only effect, or another doubt; inactive means no such curve, though single readings can be large or run the other way. This excerpt belongs to a sample that is enriched for actives.

Test: Primary qHTS for delayed death inhibitors of the malarial parasite plastid, 48 hour incubation
Conditions: P. falciparum luciferase growth in erythrocytes; series mostly up to 28.7 µM
Summary of the method: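 Firefly luciferase activity from engineered P. falciparum reports growth; inhibitors lower the luminescent signal. Cultures contained 2% hematocrit erythrocytes at 0.1% final parasitemia.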
Potency means the concentration at half of the fitted maximal effect.

| Compound | Potency |
| --- | --- |
| CC1CC(C)CN(C(=O)CCNC(=O)Cn2cnc3ccccc3c2=O)C1 (centres undefined) | inactive |
| Cc1c(C(=O)NNC(=O)c2ccncc2)oc2ccccc12 | inactive |
| Nc1cc(N)nc(SCc2cccc(F)c2)n1 | inactive |
| O=C(CSc1nn(-c2ccc(F)cc2)c(=S)s1)NC1CCS(=O)(=O)C1 (centres undefined) | inactive |
| CC(=O)c1cccc(OCc2cc(C(=O)NC(C)Cc3cccnc3)no2)c1 (centres undefined) | inactive |
| CCc1ccccc1NC(=O)NCCN1CCCCC1 | inactive |
| CC(=O)Nc1ccc(S(=O)(=O)NNC(=O)CCc2ccccc2)cc1 | inactive |
| Cc1ccc(C(=O)OCC(=O)NCc2cc(C)c(O)c(C)c2)cc1S(=O)(=O)N1CCCCC1 | 8.28 µM (active) |
| COc1ccc2nc(NC3=NCN(CC4CCCO4)CN3)nc(C)c2c1 (centres undefined) | 11.7 µM (active) |
| COc1cc(C2C(C(=O)c3ccco3)=C(O)C(=O)N2c2cc(C)on2)ccc1OCc1ccccc1 (centres undefined) | inactive |
| C/C(=N\NC(=O)Cc1ccc(Br)cc1)c1cccnc1 | inactive |
| COc1ccc(/C=N/S(=O)(=O)c2ccccc2)cc1OC | inactive |
| COc1cccc(-n2cc(C(=O)O)c3ccccc3c2=O)c1 | inactive |
| CN(C)CCN(Cc1ccccc1)S(=O)(=O)c1csc(C(N)=O)c1 | inactive |
| O=C(NCCS(=O)(=O)N1CCN(c2ccccc2)CC1)c1ccco1 | inactive |
| CCN(c1ccccc1)S(=O)(=O)c1cccc(C(=O)NCc2ccccc2CN2CCOCC2)c1 | 13.1 µM (active) |
| CCCCN(C(=O)c1ccc(C)o1)c1c(N)n(CCCC)c(=O)[nH]c1=O | inactive |
| CCOC(=O)C1=C(c2ccccc2)NC(=S)NC1c1ccc(Cl)cc1 (centres undefined) | inactive |
| O=C(CC1C(=O)NCCN1C(=O)c1ccc([N+](=O)[O-])cc1)Nc1cccc(Cl)c1 (centres undefined) | inactive |
| COC(=O)Cc1ccc(OCC(=O)NC2CCCC2)cc1 | inactive |
| CCN(C(=O)c1cc([N+](=O)[O-])ccc1NCc1cccnc1)c1ccccc1 | inactive |
| Cc1cc(Br)ccc1NC(=O)c1sc2ncn(CC(=O)N3CCN(c4ccccn4)CC3)c(=O)c2c1C | inactive |
| Cc1ccc2c(CN3CCN(S(=O)(=O)c4ccccc4C(F)(F)F)CC3)cc(=O)oc2c1 | 11.7 µM (active) |
| Cc1ccc(NC(=O)C2CCN(S(=O)(=O)c3ccc4c(c3)NC(=O)CO4)CC2)cc1C | inactive |
| Cc1ccc(S(=O)(=O)N2CCC(C)CC2)cc1C(=O)NCc1ccccn1 | inactive |
| CCCCc1nc(NCc2ccccc2)c(C#N)c2c1CCCC2 | 6.57 µM (active) |
| Cc1cccc2c1N(CC(=O)OC(C)C)C(=O)C2=O | inactive |
| CS(=O)(=O)Nc1cccc(C2=NN(C(=O)c3cccc(F)c3)C(c3cccs3)C2)c1 (centres undefined) | 11.7 µM (active) |
| COc1ccccc1CNS(=O)(=O)c1cc2c3c(c1)CCC(=O)N3CCC2 | inactive |
